# Assay results taken from PubChem BioAssay (Tox21).
# Inconclusive results are not listed. Where a call stands in place of a potency, no number is given. Unmarked numbers belong to inactive results. Calls of active or inactive are those of the source. Calls come from the whole dose curve; as a rule, active = well fitted curve in the direction sought with a large enough effect in the repeat runs; inconclusive = weak or mixed curves; inactive = no such curve, though single readings can be large; an effect the other way counts as inactive or inconclusive.
# Assay: Caspase-3/7 induction in HepG2 cells by small molecules, qHTS assay (AID 1346978); note: nearly all actives have a fitted effect of over 15% in size
# Conditions: HepG2 caspase-3/7 activation, Caspase-Glo luminescence, 17 h; series mostly up to 92.4 µM
# In short: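 Wild-type HepG2 cells (2,000/well) were settled 5 h at 37 C, 5% CO2, then exposed to compounds in DMSO for 17 h. Caspase-3/7 activity was read by luminescence 30 min after adding Caspase-Glo 3/7 reagent at room temperature.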
row,SMILES,Potency
1,O=C(O)Cc1ccc(Cl)cc1Cl,inactive
2,CCCCOC(=O)c1ccccc1,inactive
3,COc1ccc(Br)c(C)c1,inactive
4,Cc1[nH]cnc1-c1ccc(Cl)cc1,inactive
5,NCCN1CCOCC1,inactive
6,CCC(C)NC(N)=O (configuration not stated),inactive
7,C=C(C)C(=O)OCCOP(=O)(O)OCCOC(=O)C(=C)C,inactive
8,COC(=O)[C@@H]1[C@H]2C[C@H]3c4[nH]c5ccccc5c4CCN3C[C@@H]2CC[C@@H]1O,inactive
9,C=C(C)C(=O)OCCN(CC)CC,inactive
10,CCN(CC)CC(=O)Nc1c(C)cccc1C,inactive

# Assay: Caspase-3/7 induction in CHO-K1 cells by small molecules, qHTS cell viability counter screen (AID 1346979); note: nearly all actives have a fitted effect of over 35% in size; note: potency is the fitted concentration of half-maximal effect
# Conditions: CellTiter-Fluor fluorescence, 17 h; series mostly up to 92.4 µM
# In short: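 Following a 5hr settling period, CHO-K1 cells at 1,500 per well received DMSO-dissolved compounds. Cell viability was quantified 16hr later by CellTiter-Fluor fluorescence, measured after 1hr with reagent at 37C.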
SMILES,Potency,"activity change, negative = cytotoxicity"
CCCCCCCCSCC,inactive,
CCCC/C=C\CCCCCCCCCC=O,inactive,
CCCCCCCCC1CCC(=O)O1 (configuration not stated),inactive,
Cc1cc(NC(=O)C2=C(O)c3ccccc3S(=O)(=O)N2C)no1,inactive,
N#Cc1ccc(C(=O)O)cc1,inactive,
CCNC(=O)C1CC(C)CCC1C(C)C (configuration not stated),inactive,
C=CCCCCCCCCCCCC,inactive,
CC(CO)c1ccccc1 (configuration not stated),inactive,
Nc1nnc(-c2cccc(Cl)c2Cl)c(N)n1,inactive,
Cc1cc(Cl)c(C)cc1Cl,inactive,
COCCOC(=O)C1=C(C)NC(C)=C(C(=O)OC(C)C)C1c1cccc([N+](=O)[O-])c1 (configuration not stated),21.1 µM (active),
O=C(O)C(=O)Cc1ccccc1,inactive,
CC(C)(C)c1n[nH]c(=S)n(N)c1=O,inactive,
COC(=O)CCc1ccc(OCC(O)CNC(C)C)cc1 (configuration not stated),inactive,
Nc1cccc(O)c1,inactive,
O=C(O)c1cc(Cl)cc([N+](=O)[O-])c1Cl,inactive,
C#CC(C)N(C)C(=O)Nc1ccc(Cl)cc1 (configuration not stated),inactive,
CCC(CC)CO,inactive,
CC(C)NCC(O)COc1cccc2[nH]ccc12 (configuration not stated),inactive,

SMILES,Potency,"activity change, negative = cytotoxicity"
COc1cc2c(cc1OC)C(=O)CC2,inactive,
CC1COc2ccccc2N1 (configuration not stated),inactive,
BrCCCCCBr,inactive,
C[C@@H](Oc1ccc(CNC(=O)c2cccnc2Oc2ccc3c(c2)OCO3)c(F)c1)C(=O)O,inactive,
COC(=O)C1CC(=O)C(C(=O)OC)CC1=O (configuration not stated),,8.06% [at 8.39 µM]
CC(C)CC(=O)O,inactive,
NS(=O)(=O)c1cc2c(cc1Cl)CN(C1CCCCC1)C2=O,inactive,
C=C(C)C1CCC(C)(O)CC1 (configuration not stated),inactive,
O=C(O)Cc1ccc(Cl)cc1Cl,inactive,
CCCCOC(=O)c1ccccc1,inactive,
COc1ccc(Br)c(C)c1,inactive,
Cc1[nH]cnc1-c1ccc(Cl)cc1,inactive,
NCCN1CCOCC1,inactive,
CCC(C)NC(N)=O (configuration not stated),inactive,
C=C(C)C(=O)OCCOP(=O)(O)OCCOC(=O)C(=C)C,inactive,
COC(=O)[C@@H]1[C@H]2C[C@H]3c4[nH]c5ccccc5c4CCN3C[C@@H]2CC[C@@H]1O,inactive,
C=C(C)C(=O)OCCN(CC)CC,inactive,
CCN(CC)CC(=O)Nc1c(C)cccc1C,inactive,
